From PubChem BioAssay
An excerpt weighted towards active compounds, which were near 4.7% of everything screened.
TRHR enhancer = TRH receptor (human) allosteric enhancement | enhancement, % at 2 µM | 0.66% of 360,000 active | TRHR cells, fluo-8 calcium fluorescence, EC20 TRH enhancement | P34981; in the data active = enhancement above about 30%
Target sequence (P34981 whole entry, looked up): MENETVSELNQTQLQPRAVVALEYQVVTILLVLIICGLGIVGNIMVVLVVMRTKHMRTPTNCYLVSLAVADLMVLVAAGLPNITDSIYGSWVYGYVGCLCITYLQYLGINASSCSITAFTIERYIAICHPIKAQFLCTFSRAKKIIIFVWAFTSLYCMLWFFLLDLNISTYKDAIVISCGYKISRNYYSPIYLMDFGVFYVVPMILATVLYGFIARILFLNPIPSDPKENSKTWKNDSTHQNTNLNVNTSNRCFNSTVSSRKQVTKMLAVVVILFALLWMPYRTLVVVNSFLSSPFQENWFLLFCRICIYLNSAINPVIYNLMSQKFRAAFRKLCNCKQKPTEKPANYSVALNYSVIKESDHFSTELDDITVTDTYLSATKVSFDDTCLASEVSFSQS
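TRHR-expressing cells loaded with fluo-8 calcium dye were read kinetically (ex 480/em 530) during compound addition, then stimulated with an EC20 of TRH (10 nM final). Enhancement of the Gq-mediated intracellular calcium response was scored.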
TRHR ag = TRH receptor (human) agonism | AID 493084 | activation, % at 2 µM | 0.18% of 360,000 active | TRHR cells, calcium flux fluo-8, FDSS agonist mode
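Steps: seed TRHR cells overnight; add fluo-8 no-wash Ca dye, RT 30 min–1.5 h; record 10 s baseline; pin-transfer compounds; monitor fluorescence 1 cycle/s for the agonist window. Calcium increases flag candidate agonists.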
D1 PAM = human D1 dopamine receptor positive modulation | HEK293 TREx D1 cells, calcium flux, dopamine EC20 potentiation | potentiation, % at 10 µM | 0.036% of 360,000 active; in the data active = potentiation above about 30%
D1 ag = agonists of human D1 dopamine receptor; P21728; HEK293 T-REx D1 cells, calcium flux, agonist mode; activation, % at 2 µM; 1% of 360,000 active; AID 504660
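Inducible HEK293 T-REx D1 cells, force-coupled to calcium signalling, were plated at 4000 cells/well with tetracycline and held overnight at 30 C. After no-wash calcium dye loading, compound-evoked calcium rise over 180 s flagged agonists.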
D1 antag = blocks dopamine activation of the human D1 receptor; AID 504652; HEK293 TREx D1 cells, calcium flux, dopamine EC80; stronger effect = lower value; activity change, negative = inhibition, % at 10 µM; 3.2% of 360,000 active; in the data active = activity change below about -30%
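Allosteric or orthosteric antagonism assessed as attenuation of the calcium response to EC80 dopamine, added 180 s after compound, in induced HEK293 Trex D1 cells loaded with no-wash calcium dye.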
Each line names hits and unclear results; the compound was inactive in the other large screens; ! = not confirmed by another sample. Cut-off read from the data, not from the text of the source, unless noted: active = activation above about 30%; inactive = the rest.

COc1ccccc1C1SCC(=O)Nc2c1c(C)nn2-c1cccc(C)c1 (stereo not drawn)	none
O=C(Nc1ccc(F)c(Cl)c1)N(Cc1ccc2c(c1)OCO2)C1CCN(Cc2ccccc2)CC1	none
CCOc1ccc2nc(NC(=O)c3cccn(Cc4ccc(Cl)cc4)c3=O)sc2c1	none
CC(=O)c1cn(Cc2ccccc2C#N)c2ccccc12	D1 antag -34.1
Cc1ccc(-n2c(O)c(C=NC3CCCC3)c(=O)[nH]c2=O)c(C)c1	TRHR enhancer 40.6
Cc1[nH]c2ccc(OC(F)(F)F)cc2c1CCNCc1ccc(Cl)cc1	D1 ag 41.2
C#C[C@]1(O)CC[C@H]2[C@@H]3CCC4=Cc5nc6nc7ccccc7n6cc5C[C@]4(C)[C@H]3CC[C@@]21C	none
COc1cccc(C2SCC(=O)Nc3c2c(C)nn3-c2ccc(C)c(Cl)c2)c1OC (stereo not drawn)	none
O=[N+]([O-])c1ccc(NCc2ccc(Cl)cc2)c2ccncc12	none
Cc1ccc(Cn2cccc(C(=O)Nc3cc([N+](=O)[O-])ccc3C)c2=O)cc1	none (no result: D1 antag)
Cc1ccc(-n2c(/C=C/c3ccccc3)nc3ccccc3c2=O)cc1Cl	none
N#CC1=C(N)Oc2c(c(=O)sc3ccccc23)C1c1cccnc1 (stereo not drawn)	TRHR enhancer 35.0
O=C(Cn1nc(-c2ccc(Cl)cc2)ccc1=O)N1CCC2(CC1)OCCO2	D1 antag -35
Cc1[nH]c2ccccc2c1CCNCc1ccco1	D1 antag -40.7
CC1(C)N2CC3([N+](=O)[O-])CN1CC([N+](=O)[O-])(C2)C3	none
CCCCCC[N+](=O)[O-]	none (no result: D1 antag)
N#Cc1c(/N=C/c2ccc(O)cc2O)sc2c1C1CCN2CC1	D1 ag 34
CCn1c(O)c(C=Nc2ccc(N3CCOCC3)cc2)c(=O)n(CC)c1=S	TRHR ag 31.7, D1 ag 98.9
COC(=O)C1=C(c2ccc(C(C)=O)cc2)C[C@@H]2CC[C@H]1N2C(=O)NCc1ccc(C(F)(F)F)cc1	D1 ag 47.9, D1 antag -41.4
COc1ccccc1-n1c(-c2cccs2)nc2ccccc2c1=O	none
CCCN1CCC[C@@H](c2cccc(O)c2)C1	D1 antag -54
Cc1cccc(CN2CC=C(c3noc(CCC(=O)Nc4ccc(C)c(F)c4)n3)CC2)c1	none
Cc1ccc(C)c(C2(O)CC(C)N(C)CC2C)c1 (stereo not drawn)	D1 antag -46.0
CN1CCN(c2ccc([N+](=O)[O-])c(Sc3ccccn3)c2)CC1	D1 antag -70.0
CCOc1ccc(N2C(=O)/C(=C/c3ccc(C)o3)C(=O)NC2=S)cc1	none
Cc1ccccc1CN1C(=O)C(C)N=C(c2ccccc2)c2ccccc21 (stereo not drawn)	none
CCOc1ccc(-n2c(O)c(/C=C3\C=Nc4ccccc43)c(=O)[nH]c2=O)cc1	D1 ag 32.2
CCCCCCCCCCCCCCCC[N+](C)(C)C	D1 ag 31
CCNCC(O)c1cccc(O)c1 (stereo not drawn)	none
Cc1cccc(C2CC(=O)Oc3c2c(=O)oc2ccccc32)c1 (stereo not drawn)	none
Cc1nc2ccccc2c(=O)n1-c1ccc(C(=O)O)cc1	TRHR enhancer 30.6
Cc1ccc(/C=C2/C(=O)NC(=O)N(Cc3ccc(F)cc3)C2=O)o1	none
O=[N+]([O-])c1ccc(NCc2ccccc2)c2nonc12	TRHR ag 215, D1 ag 593, D1 antag -59
Cc1ccc(NC(=O)N(Cc2ccc3c(c2)OCO3)C2CCN(Cc3ccccc3)CC2)cc1Cl	D1 ag 41.7
Oc1ccc(C[C@H]2NCCc3cc(O)c(O)cc32)cc1O	D1 antag -90.2
C#CCN1CCN(c2ccc(F)cc2)CC1	none
CCCC12CN3CC(C)(CN(C1)C3c1c(C)[nH]c(=O)[nH]c1=O)C2=O (stereo not drawn)	none
COc1ccccc1CCNCc1ccc(OC)c(OC)c1OC	TRHR enhancer 39.0
Cc1ccc(-n2c(/C=C/c3ccc(Br)s3)nc3ccccc3c2=O)cc1	none
C=CC1CN2CCC1CC2C(OC(C)=O)c1ccnc2ccc(OC)cc12 (stereo not drawn)	none
CN1CCC(N(C)c2nc(-c3ccc([N+](=O)[O-])cc3)nc3ccccc23)CC1	D1 ag 37
Cc1cccc(CN2C(=O)CN=C(c3ccccc3)c3cc(Cl)ccc32)c1	none
Cc1nc2ccccc2c(=O)n1-c1cccc(C(F)(F)F)c1	none
COc1ccc(-n2c(/C=C\c3ccccc3F)nc3ccccc3c2=O)c(OC)c1	none
CN1C[C@H](CO)C=C2c3cccc4[nH]cc(c34)C[C@H]21	D1 antag -76.4
COc1ccccc1CC1/C(=N/O)C2CCN1CC2 (stereo not drawn)	D1 antag -69.2
O=C1NC(=O)N(Cc2ccccc2)C(=O)/C1=C\c1ccco1	D1 antag -32
Cn1c(O)c(/C=C/C=Nc2ccccc2)c(=O)n(C)c1=O	none
CNC(=O)c1cccn(Cc2cccc(C(F)(F)F)c2)c1=O	D1 antag -31.9
O=C1NC(=O)N(c2ccccc2)C(=O)/C1=C/c1ccc(Sc2ccccc2)o1	none
Cc1ccccc1-c1nc(CN2C(=O)CN=C(c3ccccc3)c3ccccc32)c(C)o1	none
O=C1NC(=O)N(Cc2ccc(F)cc2)C(=O)/C1=C\C=C\c1ccco1	none
COCCCNC(=O)Cn1cc(/C=C2\C(=O)NC(=O)N(c3ccccc3F)C2=O)c2ccccc21	D1 ag 32.1
CCN(CC)c1ccc(/C=C2\C(=O)NC(=O)N(Cc3ccco3)C2=O)cc1	D1 antag -46
CC(C)(C)c1ccc(O)c(N=Cc2c(O)ccc3ccccc23)c1	TRHR ag 62.8, D1 ag 257.9
c1ccc(CNCCc2c[nH]c3ccccc23)cc1	none
Nc1c(C(=O)OCc2ccccc2)c2nc3ccccc3nc2n1Cc1cccs1	D1 antag -30
NC1CCc2cc(O)c(O)cc2C1 (stereo not drawn)	D1 ag 76.7, D1 antag -102.0
COc1ccc(CNCCc2c(C)[nH]c3ccc(OC(F)(F)F)cc23)c(OC)c1	D1 ag 99, D1 antag -55
CCOc1cccc(CNCCc2c(C)[nH]c3ccc(OC(F)(F)F)cc23)c1O	D1 ag 116.8
COC(=O)C1=C(c2cccc3c2S(=O)(=O)c2ccccc2-3)C[C@@H]2CC[C@H]1N2C(=O)N1CCOCC1	none
CCOc1ccc(NC(=O)c2cccn(Cc3cccc(Cl)c3)c2=O)cc1	none
COc1cc2c(cc1O)[C@@H]1Cc3ccc(OC)c(O)c3CN1CC2	D1 antag -90
CC(=O)OCC[N+](C)(C)C	TRHR ag 36.3, D1 ag 46.3!
Nc1c(C(=O)Nc2ccc(OC(F)(F)F)cc2)sc2nc3c(cc12)N1CCC3CC1	none
FC(F)(F)c1ccc(CNCCc2ccc3c(c2)OCO3)cc1	D1 ag 34.7
NC(=O)c1cn(C2OC(CO)C(O)C2O)c2ncnc(N)c12 (stereo not drawn)	none
Cc1[nH]c2ccccc2c1CCNCc1cccnc1	none
